In all, about 52,000 compounds went through this assay and about 4,300 (8.3%) were called active. The sample holds actives, similar compounds and a random draw of the others, so the mix is not that of the screen. Unmarked numbers belong to inactive results. Rule as the data show it: active = survival mostly below about 52% (no sharp cut-off); inactive = mostly above about 56%.

The experiment deals with DeltatarO mutant. As to the kind of experiment: growth inhibition of S. aureus wild type versus tarO mutant, primary screen, teichoic acid synthesis inhibitors, RN4220, OD600 (AID 463173). The conditions noted are these: OD600, 18 h, hits give low values, screened at 18.75 µg/mL (by protocol).
`O=C(CSc1nc(-c2ccc(Cl)cc2)nc2c1Cc1ccccc1O2)N1CCCCC1`: the survival was 96%.
The figure for `COc1ccc(C2CC(c3c(O)n(C4CCCCC4)c(=O)[nH]c3=O)=Nc3ccccc3S2)cc1` (configuration not stated) is 48%.
For `Cc1ccc(CNC(=O)c2oc3c(c2C)-c2nn(Cc4ccc(Cl)cc4)cc2CC3)cc1`, the survival is 57%.
For `CC(C)c1ccc(Nc2c(-c3ccc(N(C)C)cc3)nc3cnccn23)cc1` the value was 43% (active); for `CCOC(=O)c1c(C)sc(-c2c(-c3ccc4c(c3)OCCO4)[nH]c3c2c(=O)n(C)c(=O)n3C)c1O`, 128%; for `CCOC(=O)c1sc(NC(=O)c2cc(CC)on2)c(C(=O)OCC)c1C`, 54%.
For `COc1cc(C(CC(=O)Nc2ncccc2C)N2Cc3ccccc3C2=O)cc(OC)c1OC` (configuration not stated) the value was 79%; for `COc1ccc(NC(=O)N(Cc2nnc3n2CCCCC3)c2ccc(OC)c(Cl)c2)cc1`, 60%; for `O=C(Nc1ccccc1)C1CCN(C(=O)c2cccs2)CC1`, 67% (active).
In the case of `CN1C(C(=O)Nc2ccc(OC(F)(F)F)cc2)=CC(c2cccs2)=NS1(=O)=O`, the survival is 31% (active).
`Cn1nnnc1SCCCNCc1cc(Cl)ccc1OCc1ccccc1`: the survival was 72%.
Consider `CN1CCN(C(c2ccc(F)cc2)c2sc3nc(-c4ccco4)nn3c2O)CC1` (configuration not stated), for which the survival is 79%.
Consider `CCOc1ccc(NC(=O)CSc2nnc(-c3ccc(C)cc3)c(-c3ccc(C)cc3)n2)cc1`, for which the survival is 115%.
With `COc1ccc(C(=O)Nc2ccc3nc(SCc4ccc(C)cc4)sc3c2)cc1`, the survival is 88%.
For `COc1ccc(N2CCN(C(=O)Cn3ncc4c3-c3cc(C)ccc3OC4)CC2)cc1` the value was 122%.
The figure for `CC(C)C(=O)Nc1nc2c(s1)CC(C(C)(C)C)CC2` (configuration not stated) is 92%.
With `Cc1ccc(C(=O)Nc2cccc(O)c2)cc1S(=O)(=O)N1CCCCCC1`, the survival was 79%.
`CCOC(=O)c1c(NC(=O)Cc2coc3cc(C)ccc23)sc2c1CCCC2`: the survival is 95%.
With `COc1cc(N(C(=O)Cn2nnc3ccccc32)C(C(=O)NCC2CCCO2)c2ccc(F)cc2)ccc1-n1cnnn1` (configuration not stated), the survival is 105%.
Consider `O=C(Nc1nnc(S(=O)(=O)N2CCOCC2)s1)c1ccc(F)cc1`, for which the survival was 78%.
For `O=C(O)c1ccc(Nc2nc(-c3ccccc3)c3cc(Br)ccc3n2)cc1` the value was 21% (active).
In the case of `O=C1C2C3C=CC(C3)C2C(=O)N1c1ccc(-c2nc3ccccc3o2)cc1` (configuration not stated), the survival was 89%.
For `Cc1cccc(C(=O)NC2(C(F)(F)F)N=C(c3ccccc3)N(C3CCCCC3)C2=O)c1` (configuration not stated) the value was 68%; for `O=C(CN1C(=O)C2CCCCN2c2ccc(C(=O)N3CCCC3)cc21)NCc1cccc(F)c1` (configuration not stated), 66%.

The values above are taken from PubChem BioAssay AID463173 (ICCB-Longwood Screening Facility, Harvard Medical School, 2010).
